This passage reports binding signal results from publication PMC7862700, “An all-to-all approach to the identification of sequence-specific readers for epigenetic DNA modifications on cytosine”.

Chain of HSF1 (Q00613 whole entry): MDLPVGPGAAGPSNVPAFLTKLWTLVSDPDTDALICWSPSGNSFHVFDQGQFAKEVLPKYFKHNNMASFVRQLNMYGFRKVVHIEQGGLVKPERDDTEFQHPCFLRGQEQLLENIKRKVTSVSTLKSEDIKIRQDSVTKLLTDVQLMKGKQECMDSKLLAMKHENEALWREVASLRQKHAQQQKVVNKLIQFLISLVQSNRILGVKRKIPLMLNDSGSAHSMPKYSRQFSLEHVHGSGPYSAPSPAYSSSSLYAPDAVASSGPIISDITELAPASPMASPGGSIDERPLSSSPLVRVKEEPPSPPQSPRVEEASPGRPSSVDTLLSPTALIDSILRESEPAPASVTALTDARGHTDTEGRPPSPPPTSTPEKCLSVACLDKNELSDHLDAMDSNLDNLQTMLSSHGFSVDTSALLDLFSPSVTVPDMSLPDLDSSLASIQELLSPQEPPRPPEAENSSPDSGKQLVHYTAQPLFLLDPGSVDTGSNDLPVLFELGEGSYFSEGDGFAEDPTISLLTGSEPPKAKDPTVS
Chain of ETV5 (P41161 whole entry): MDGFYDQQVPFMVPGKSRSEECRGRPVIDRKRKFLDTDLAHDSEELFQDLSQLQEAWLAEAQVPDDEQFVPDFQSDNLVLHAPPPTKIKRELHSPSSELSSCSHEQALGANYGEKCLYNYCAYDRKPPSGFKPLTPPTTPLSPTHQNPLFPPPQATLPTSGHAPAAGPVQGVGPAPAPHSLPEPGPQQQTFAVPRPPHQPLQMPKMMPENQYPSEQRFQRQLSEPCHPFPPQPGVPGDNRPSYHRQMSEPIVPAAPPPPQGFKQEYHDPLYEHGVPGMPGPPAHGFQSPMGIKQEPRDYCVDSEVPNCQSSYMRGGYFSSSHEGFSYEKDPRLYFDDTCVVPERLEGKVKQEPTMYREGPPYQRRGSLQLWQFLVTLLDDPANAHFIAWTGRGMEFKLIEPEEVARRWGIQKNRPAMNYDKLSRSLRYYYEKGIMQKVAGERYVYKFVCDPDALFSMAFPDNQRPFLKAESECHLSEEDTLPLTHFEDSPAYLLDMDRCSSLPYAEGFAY

One assay deals with T1, FEV (Homo sapiens, UniProt Q99581 1-238).
T1 sequence: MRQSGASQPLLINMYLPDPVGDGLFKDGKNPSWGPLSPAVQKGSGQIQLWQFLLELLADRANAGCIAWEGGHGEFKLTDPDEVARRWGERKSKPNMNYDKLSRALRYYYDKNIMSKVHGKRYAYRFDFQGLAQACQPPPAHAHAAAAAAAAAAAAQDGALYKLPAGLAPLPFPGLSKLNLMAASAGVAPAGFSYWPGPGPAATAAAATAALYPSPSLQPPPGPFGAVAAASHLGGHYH
Description: DAPPL (digital affinity profiling via proximity ligation, sequencing); 10 mM Tris-HCl pH 7.5, 50 mM NaCl, 1 mM DTT, 4% glycerol, room temperature, 30 min; GST-TFs on glutathione beads, 16-mer random dsDNA library, 0.1% formaldehyde crosslink after washing; high values mean tight binding. The following applies: protein: recombinant; tags: N-terminal GST; dsDNA, one strand shown. The essentials: (§1)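 In yeast, human transcription factors were expressed with a GST fusion, then pulled down on glutathione beads and given DNA barcodes. Pooled with a tag-only sample, they were exposed to 200 nmole of a 16-mer random double-stranded DNA library (Tris/NaCl/DTT/glycerol buffer, room temperature, 30 min), washed, crosslinked with 0.1% formaldehyde, proximity-ligated using BsaI/T4 ligase for 1 h at 37 °C, PCR-amplified and read on an Illumina NextSeq500. Each hexamer's frequency of reads for a factor, divided by the matching frequency for the tag-only sample, gives the binding signal.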
As for TGGCAA, the binding signal is 1.17 fold enrichment (6-mer frequency, TF over GST control).
Still for that read-out and setting: for AATAAC the value was 1.25 fold enrichment (6-mer frequency, TF over GST control); for ATTTGT, 1.34 fold enrichment (6-mer frequency, TF over GST control).
For CTGGCA, the binding signal is 1.27 fold enrichment (6-mer frequency, TF over GST control).
As to GCTTAT, the binding signal was 1.21 fold enrichment (6-mer frequency, TF over GST control).
In the case of TGTCTA, the binding signal was 1.14 fold enrichment (6-mer frequency, TF over GST control).
On to GCCGAT, for which the binding signal is 1.11 fold enrichment (6-mer frequency, TF over GST control).
In the case of ATTGGG, the binding signal is 1.13 fold enrichment (6-mer frequency, TF over GST control).
On the same count and under the same terms, the figure for TTGATC is 1.17 fold enrichment (6-mer frequency, TF over GST control); for AATCGC it is 1.08 fold enrichment (6-mer frequency, TF over GST control); for CCTCTC it is 1.36 fold enrichment (6-mer frequency, TF over GST control).
Regarding CCTCTT, the binding signal was 1.58 fold enrichment (6-mer frequency, TF over GST control).
Take TTTGGA: the binding signal was 1.2 fold enrichment (6-mer frequency, TF over GST control).
For the sequence TCTACA, the binding signal was 1.2 fold enrichment (6-mer frequency, TF over GST control).
For TCTCGC, the binding signal is 1.64 fold enrichment (6-mer frequency, TF over GST control).
Consider CTGATG, for which the binding signal was 1.62 fold enrichment (6-mer frequency, TF over GST control).
As to CTGATC, the binding signal is 1.31 fold enrichment (6-mer frequency, TF over GST control).
In the case of CTCATC, the binding signal is 1.34 fold enrichment (6-mer frequency, TF over GST control).
As for ATATTT, the binding signal is 1.47 fold enrichment (6-mer frequency, TF over GST control).
Take TACAAT: the binding signal is 1.29 fold enrichment (6-mer frequency, TF over GST control).
For the sequence CACTTG, the binding signal is 1.33 fold enrichment (6-mer frequency, TF over GST control).
For TACGTT, the binding signal was 1.35 fold enrichment (6-mer frequency, TF over GST control).
In the case of CATTCG, the binding signal was 1.17 fold enrichment (6-mer frequency, TF over GST control).
Regarding CCTTCG, the binding signal was 1.38 fold enrichment (6-mer frequency, TF over GST control).
On to TGACCT, for which the binding signal is 1.69 fold enrichment (6-mer frequency, TF over GST control).
Consider TATAAC, for which the binding signal was 1.26 fold enrichment (6-mer frequency, TF over GST control).
For CTTTCA, the binding signal was 1.31 fold enrichment (6-mer frequency, TF over GST control).
AATATT: the binding signal is 1.3 fold enrichment (6-mer frequency, TF over GST control).
On to CTTGCA, for which the binding signal is 1.3 fold enrichment (6-mer frequency, TF over GST control).
TTGCGG: the binding signal was 1.19 fold enrichment (6-mer frequency, TF over GST control).
With TCTGTT, the binding signal was 1.29 fold enrichment (6-mer frequency, TF over GST control).
For TCCTGG, the binding signal is 1.46 fold enrichment (6-mer frequency, TF over GST control).
With CGAAAA, the binding signal was 1.04 fold enrichment (6-mer frequency, TF over GST control).
The same measure, in the same setting: the figure for TAATCC is 1.24 fold enrichment (6-mer frequency, TF over GST control).
Regarding TTTCTT, the binding signal was 1.23 fold enrichment (6-mer frequency, TF over GST control).
As to CTCAGC, the binding signal is 1.3 fold enrichment (6-mer frequency, TF over GST control).
Consider ACTTGT, for which the binding signal is 1.28 fold enrichment (6-mer frequency, TF over GST control).
Consider CTTCTA, for which the binding signal was 1.4 fold enrichment (6-mer frequency, TF over GST control).
For the sequence TTCGAT, the binding signal was 1.27 fold enrichment (6-mer frequency, TF over GST control).
On to TCTCCG, for which the binding signal is 1.69 fold enrichment (6-mer frequency, TF over GST control).

The target in another assay is ETV5 (Homo sapiens, UniProt P41161 1-510). Described as above. The settings on record: protein: recombinant; tags: N-terminal GST; dsDNA, one strand shown. The essentials:
as §1
On to TGGCAA, for which the binding signal was 1.18 fold enrichment (6-mer frequency, TF over GST control).
In the case of AATAAC, the binding signal is 1.3 fold enrichment (6-mer frequency, TF over GST control).
Same read-out and setting: for ATTTGT the value was 1.41 fold enrichment (6-mer frequency, TF over GST control).
Still for that read-out and setting: for CTGGCA the value was 1.21 fold enrichment (6-mer frequency, TF over GST control); for GCTTAT, 1.23 fold enrichment (6-mer frequency, TF over GST control); for TGTCTA, 1.24 fold enrichment (6-mer frequency, TF over GST control).
Same read-out and setting: the figure for GCCGAT is 1.11 fold enrichment (6-mer frequency, TF over GST control); for ATTGGG it is 1.26 fold enrichment (6-mer frequency, TF over GST control).
With TTGATC, the binding signal is 1.26 fold enrichment (6-mer frequency, TF over GST control).
As to AATCGC, the binding signal is 1.03 fold enrichment (6-mer frequency, TF over GST control).
With CCTCTC, the binding signal is 1.34 fold enrichment (6-mer frequency, TF over GST control).
As for CCTCTT, the binding signal is 1.68 fold enrichment (6-mer frequency, TF over GST control).
For the sequence TTTGGA, the binding signal is 1.21 fold enrichment (6-mer frequency, TF over GST control).
As to TCTACA, the binding signal was 1.18 fold enrichment (6-mer frequency, TF over GST control).
As for TCTCGC, the binding signal was 1.6 fold enrichment (6-mer frequency, TF over GST control).
Take CTGATG: the binding signal is 1.65 fold enrichment (6-mer frequency, TF over GST control).
Take CTGATC: the binding signal is 1.29 fold enrichment (6-mer frequency, TF over GST control).
Still for that read-out and setting: for CTCATC the value was 1.34 fold enrichment (6-mer frequency, TF over GST control); for ATATTT, 1.54 fold enrichment (6-mer frequency, TF over GST control); for TACAAT, 1.3 fold enrichment (6-mer frequency, TF over GST control).
As to CACTTG, the binding signal is 1.41 fold enrichment (6-mer frequency, TF over GST control).
On the same count and under the same terms, for TACGTT the value was 1.33 fold enrichment (6-mer frequency, TF over GST control); for CATTCG, 1.09 fold enrichment (6-mer frequency, TF over GST control); for CCTTCG, 1.3 fold enrichment (6-mer frequency, TF over GST control).
On the same count and under the same terms, the figure for TGACCT is 1.68 fold enrichment (6-mer frequency, TF over GST control); for TATAAC it is 1.2 fold enrichment (6-mer frequency, TF over GST control); for CTTTCA it is 1.26 fold enrichment (6-mer frequency, TF over GST control).
Take AATATT: the binding signal is 1.4 fold enrichment (6-mer frequency, TF over GST control).
As for CTTGCA, the binding signal is 1.31 fold enrichment (6-mer frequency, TF over GST control).
Still for that read-out and setting: for TTGCGG the value was 1.36 fold enrichment (6-mer frequency, TF over GST control).
TCTGTT: the binding signal was 1.27 fold enrichment (6-mer frequency, TF over GST control).
Turning to TCCTGG, the binding signal is 1.68 fold enrichment (6-mer frequency, TF over GST control).
On to CGAAAA, for which the binding signal was 1.13 fold enrichment (6-mer frequency, TF over GST control).
Turning to TAATCC, the binding signal was 1.3 fold enrichment (6-mer frequency, TF over GST control).
As to TTTCTT, the binding signal is 1.22 fold enrichment (6-mer frequency, TF over GST control).
On to CTCAGC, for which the binding signal was 1.11 fold enrichment (6-mer frequency, TF over GST control).
On the same count and under the same terms, the figure for ACTTGT is 1.21 fold enrichment (6-mer frequency, TF over GST control); for CTTCTA it is 1.46 fold enrichment (6-mer frequency, TF over GST control).
On to TTCGAT, for which the binding signal is 1.36 fold enrichment (6-mer frequency, TF over GST control).
Turning to TCTCCG, the binding signal was 1.61 fold enrichment (6-mer frequency, TF over GST control).

Another assay concerns the target HSF1 (Homo sapiens, UniProt Q00613 1-529). The description is as above. The settings on record: protein: recombinant; tags: N-terminal GST; chain copies: 3; dsDNA, one strand shown. The essentials: as §1
With TGGCAA, the binding signal is 1.18 fold enrichment (6-mer frequency, TF over GST control).
Still for that read-out and setting: for AATAAC the value was 1.27 fold enrichment (6-mer frequency, TF over GST control); for ATTTGT, 1.33 fold enrichment (6-mer frequency, TF over GST control); for CTGGCA, 1.62 fold enrichment (6-mer frequency, TF over GST control).
Consider GCTTAT, for which the binding signal is 1.89 fold enrichment (6-mer frequency, TF over GST control).
On to TGTCTA, for which the binding signal was 1.15 fold enrichment (6-mer frequency, TF over GST control).
As to GCCGAT, the binding signal is 1.13 fold enrichment (6-mer frequency, TF over GST control).
Same read-out and setting: for ATTGGG the value was 1.06 fold enrichment (6-mer frequency, TF over GST control); for TTGATC, 1.48 fold enrichment (6-mer frequency, TF over GST control); for AATCGC, 1.3 fold enrichment (6-mer frequency, TF over GST control).
Take CCTCTC: the binding signal is 1.23 fold enrichment (6-mer frequency, TF over GST control).
The same measure, in the same setting: the figure for CCTCTT is 1.4 fold enrichment (6-mer frequency, TF over GST control); for TTTGGA it is 1.48 fold enrichment (6-mer frequency, TF over GST control); for TCTACA it is 1.39 fold enrichment (6-mer frequency, TF over GST control).
Regarding TCTCGC, the binding signal is 2.5 fold enrichment (6-mer frequency, TF over GST control).
For the sequence CTGATG, the binding signal is 1.33 fold enrichment (6-mer frequency, TF over GST control).
Take CTGATC: the binding signal was 1.53 fold enrichment (6-mer frequency, TF over GST control).
As to CTCATC, the binding signal is 1.27 fold enrichment (6-mer frequency, TF over GST control).
Consider ATATTT, for which the binding signal was 1.52 fold enrichment (6-mer frequency, TF over GST control).
As to TACAAT, the binding signal is 1.32 fold enrichment (6-mer frequency, TF over GST control).
